According to PubChem BioAssay (NCATS):
Inconclusive results are not listed. Activity calls are given as the source filed them. Calls come from the whole dose curve; as a rule, active = well fitted cell-killing curve with a large enough effect; inconclusive = small, poorly fitted or top-dose-only effect, or effect the other way; inactive = no such curve, though single readings can be large or run the other way.

assay: Quantitative High-Throughput drug screen in 47 multiple myeloma cell lines against the NCATS MIPE library collection: OPM2_DSMZ cell viability assay (AID 1919872); conditions: OPM2 myeloma viability, CellTiter-Glo ATP luminescence, 48 h; series mostly up to 45.8 µM; viability (% of DMSO): at the top concentration; note: nearly all actives have a fitted effect of over 30% in size
Text: PI: Beverly A. Mock Ph.D.
Laboratory of Cancer Biology and Genetics,
Center for Cancer Research, National Cancer Institute,
National Institute of Health, Bethesda, Maryland
Drug resistance and disease progression are common in multiple myeloma (MM) patients, underscoring the need for new therapeutic combinations. […] We hypothesized that effective combinations would reduce MYC expression and enhance p16 activity. […] These preclinical data identify potentially useful drug combinations for evaluation in drug-resistant MM and reveal potential mechanisms of combined drug sensitivity.
Described herein is the primary MIPE qHTS used to cherrypick compounds. Validated compounds were then further tested for potential synergistic activiy.
[1] Peat TJ, Gaikwad SM, Dubois W, Gyabaah-Kessie N, Zhang S, Gorjifard S, Phyo Z, Andres M, Hughitt VK, Simpson RM, Miller MA, Girvin AT, Taylor A, Williams D, D'Antonio N, Zhang Y, Rajagopalan A, Flietner E, Wilson K, Zhang X, Shinn P, Klumpp-Thomas C, McKnight C, Itkin Z, Chen L, Kazandijian D, Zhang J, Michalowski AM, Simmons JK, Keats J, Thomas CJ, Mock BA. Drug combinations identified by high-throughput screening promote cell cycle transition and upregulate Smad pathways in myeloma. Cancer Lett. 2023 Aug 1;568:216284. doi: 10.1016/j.canlet.2023.216284. Epub 2023 Jun 24. PMID: 37356470; PMCID: PMC10408729.
SEQUENCE No. (e.g., 1, 2, 3, etc.); […] (e.g., Cells, Incubation, Reagent, etc.); VALUE and DESCRIPTION.
1; Cells; 5 uL; white, solid bottom 1536-well Greiner assay plate.
2; Compounds; 23 nL; Kalypsis pin tool (Wako USA) equipped with a 1536-well pin head to transfer to the assay plates.
3; Incubation; 48 hours; 37C incubation.
4; Reagent;5uL; CellTiter Glo (Promega).
5; Detector; 425V; Luminescence; Viewlux PerkinElmer.
NOTES (numbers refer to Sequence numbers above)
1. The cell-based screening methods employed in this study were like those previously published. Briefly, the corresponding myeloma cell lines were screened in 1,536-well plates with 500 cells, 5-uL per well for inhibition of cell viability (assessed by measuring ATP levels with CellTiterGlo).
2. NCATS MIPE 4.0 library of approved and investigational drugs were added using the Kalypsis pin tool. Wells treated with DMSO only for 100% viability and media only wells for 0% viability were used as controls.
3. The assay plates were covered and incubated for 48 hours in a 37C, 5% CO2 incubator with controlled humidity.
4. After 48 hours, CellTilter-GloTM luminescent substrate mix (Promega) reagent was added to the assay plate and plates we incubated for 5 min at room temperature.
5. Signal was measured as median relative luminescence units on a ViewLux (PerkinElmer) multiplate reader.
[1] Heske CM, Davis MI, Baumgart JT, Wilson K, Gormally MV, Chen L, Zhang X, Ceribelli M, Duveau DY, Guha R, Ferrer M, Arnaldez FI, Ji J, Tran HL, Zhang Y, Mendoza A, Helman LJ, Thomas CJ. Matrix Screen Identifies Synergistic Combination of PARP Inhibitors and Nicotinamide Phosphoribosyltransferase (NAMPT) Inhibitors in Ewing Sarcoma. Clin Cancer Res. 2017 Dec 1;23(23):7301-7311. doi: 10.1158/1078-0432.CCR-17-1121. Epub 2017 Sep 12. PMID: 28899971; PMCID: PMC6636827.
Potency is the fitted concentration of half-maximal effect.

Compound	Potency	viability (% of DMSO)
Nc1ccc(-c2ccc3ncc4ccc(=O)n(-c5cccc(C(F)(F)F)c5)c4c3c2)cn1	0.0059 µM (active)	–
O=C(O)c1nc(=O)[nH]c(=O)[nH]1	–	101% [at 23.2 µM] (inactive)
CN1CC(=O)N2C(Cc3c([nH]c4ccccc34)[C@H]2c2ccc3c(c2)OCO3)C1=O (stereo not given in full)	–	99.2% (inactive)
COC(=O)[C@H](c1ccccc1Cl)N1CCc2sccc2C1	–	107% (inactive)
CC[C@H](C)C(=O)O[C@H]1C[C@H](O)C=C2C=C[C@H](C)[C@H](CC[C@@H](O)C[C@@H](O)CC(=O)O)[C@H]21	–	103% (inactive)
OC[C@H]1O[C@@H](Oc2ccc(O)cc2)[C@H](O)[C@@H](O)[C@H]1O	–	106% (inactive)
COc1cc2nccc(Oc3ccc(NC(=O)Nc4ccc(F)cc4F)c(F)c3)c2cc1OC	4.69 µM (active)	–
CCCCCCCCCCCCCCCC(=O)O[C@H]1[C@@H](O)[C@@H](O)[C@@H]([C@H](NC(=O)[C@@H]2C[C@@H](CCC)CN2C)[C@H](C)Cl)O[C@@H]1SC	–	94.3% (inactive)
Cc1ccc(C(=O)N(CCCN)[C@@H](c2oc3cc(Cl)ccc3c(=O)c2Cc2ccccc2)C(C)C)cc1	–	0.422% (inactive)
Cc1cc2nc3c(=O)[nH]c(=O)nc-3n(CC(O)C(O)C(O)CO)c2cc1C (stereo not given)	–	103% (inactive)
COc1ccc(Cn2ccc3ccc(C(=O)NO)cc32)cc1	–	93.1% (inactive)
COc1cc(C=CC(=O)O)ccc1O	–	114% (inactive)
CCC=CC[C@H]1C(=O)CC[C@@H]1CC(=O)OC	–	111% (inactive)
NC(=O)c1noc([C@H](CCCC2CCCCC2)CC(=O)NO)n1	20.9 µM (active)	–
Cc1cc(C(C)Nc2ccccc2)c2nc(N3CCOCC3)cc(=O)n2c1 (stereo not given)	–	106% (inactive)
CO[C@H]1O[C@@H]2O[C@@]3(C)CC[C@@H]4[C@@H](C)CC[C@@H]([C@H]1C)[C@@]24OO3	–	81% (inactive)
CC(C)Oc1cc(Nc2nc(N[C@@H](C)c3ccc(F)cn3)ncc2Cl)[nH]n1	16.6 µM (active)	–
Cc1c(-c2cccc3c(CCCOc4cccc5ccccc45)c(C(=O)O)n(Cc4cccnc4)c23)c(COc2ccc(N3CCN([S+](=O)([O-])N(C)C)CC3)cc2)nn1C	16.6 µM (active)	–
NC(=O)c1ncn([C@@H]2O[C@H](CO)[C@@H](O)[C@@H]2O)n1	–	102% (inactive)
Cc1ccccc1C(=O)c1ccc(Nc2ccc(Br)cc2N)cc1Cl	23.5 µM (active)	–

Compound	Potency	viability (% of DMSO)
CCN(CCO)CCCOc1ccc2c(Nc3cc(CC(=O)Nc4cccc(F)c4)[nH]n3)ncnc2c1	–	99.6% (inactive)
CCCCC[C@H](O)C=C[C@H]1[C@H](O)CC(=O)[C@H]1CC=CCCCC(=O)O	–	82.7% (inactive)
Fc1ccc(C(c2ccc(F)cc2)N2CCN(CC=Cc3ccccc3)CC2)cc1	–	97.6% (inactive)
C[C@@H](N)c1ccc(C(=O)Nc2ccnc3[nH]ccc23)cc1	–	97.4% (inactive)
Cc1c(C(=O)Nc2ccc(N3C[C@@H](C)O[C@@H](C)C3)nc2)cccc1-c1ccc(OC(F)(F)F)cc1	23.5 µM (active)	–
Cc1cnc(Nc2cccc(CN3CCOCC3)c2)nc1Nc1cccc(S(=O)(=O)NC(C)(C)C)c1	9.35 µM (active)	–
O=C1C(c2c(O)[nH]c3ccccc23)=Nc2ccccc21	–	94.5% (inactive)
NC1(C(=O)N[C@@H](CCO)c2ccc(Cl)cc2)CCN(c2ncnc3[nH]ccc23)CC1	13.2 µM (active)	–
CC=C1C2C=C(C)CC1(N)c1ccc(=O)[nH]c1C2 (stereo not given)	–	85.6% (inactive)
O=C(CO)N1CCC(c2[nH]nc(-c3ccc(Cl)cc3)c2-c2ccncn2)CC1	–	98.3% (inactive)
CCN1CCN(c2ccc(Nc3cc(N(C)C(=O)Nc4c(Cl)c(OC)cc(OC)c4Cl)ncn3)cc2)CC1	0.209 µM (active)	–
Fc1ccc(CNc2ncnc3ccc(F)cc23)cc1	2.96 µM (active)	–
N#Cc1ccc(Oc2ccc3c(c2)COB3O)cc1	–	90% (inactive)
O=C1NC(=O)C(c2cnc3ccccn23)=C1c1cn2c3c(cccc13)CN(C(=O)N1CCOCC1)CC2	0.0047 µM (active)	–
O=C1NC(=O)C(=Cc2ccc(-c3ccc(F)cc3O)o2)S1	–	108% (inactive)
CN(C)CCN(Cc1ccc(Cl)cc1)c1ccccn1	–	105% (inactive)
CO[C@H]1/C=C\O[C@@]2(C)Oc3c(C)c(O)c4c(O)c(c5c(nc6cc(C)ccn65)c4c3C2=O)NC(=O)C(C)=CC=C[C@H](C)[C@H](O)[C@@H](C)[C@@H](O)[C@@H](C)[C@H](OC(C)=O)[C@H]1C	–	103% (inactive)
O=S(=O)(O)c1ccc2cc(N=Nc3cc(S(=O)(=O)O)c4cccnc4c3O)ccc2c1	–	85.4% (inactive)
CC1(COc2ccc3c(c2)ncn3-c2ccc3cccc(N4CCC(N)CC4)c3n2)COC1	0.743 µM (active)	–
CN(C)CCOc1ccc(-c2nc(-c3ccc4c(c3)CCC4=NO)c(-c3ccncc3)[nH]2)cc1	16.6 µM (active)	–
